Test systems include NCI-H23 lung; NCI-H226 lung; NCI-H322M lung; HOP-62 NSCLC; NCI-H460 lung; HOP-92 NSCLC; NCI-H522 lung; A549/ATCC NSCLC; 786-0 renal; COLO 205 colon.
Common to all, as to assay: NCI-60 one-dose screen, 48 h (100 = growth as untreated, 0 = no growth, -100 = all killed)
What all share (details): 10 µM

Here are results for twelve compounds from PubChem BioAssay (NCI).

The panel holds about 83,000 compounds, 20% with a hit somewhere; the sample as a whole holds those more often.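 Assay: single dose, 48 h. Readout: percent growth (0 = no net growth; negative = cell death). Active: <10.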 Values without a mark were called inactive. The source made the active and inactive calls.

`CC1=N/C(=C\c2ccc(N(C)C)cc2)C(=O)N1CCc1ccc(S(N)(=O)=O)cc1`: the growth in the assay on NCI-H23 lung is 98.5%; in the assay with NCI-H226 lung it was 98.3%; with NCI-H322M lung it was 107%; in the assay with HOP-62 NSCLC it was 84.4%; with NCI-H460 lung it was 107%; in the assay on HOP-92 NSCLC, 96.5%. Besides, the growth in the assay with NCI-H522 lung was 87.2%; in the assay on A549/ATCC NSCLC, 93.2%; in the assay on 786-0 renal, 101%; with COLO 205 colon, 113%.
For `COc1ccc2[nH]c(=O)c(CSc3cccc(N)c3)cc2c1`, the growth in the assay on NCI-H23 lung was 79.2%; in the assay on NCI-H226 lung it was 74.5%; with NCI-H322M lung it was 74.6%; with HOP-62 NSCLC it was 61.5%; in the assay on NCI-H460 lung, 20.7%; in the assay with HOP-92 NSCLC it was 76.5%. In addition, the growth is 62.6% in the assay with NCI-H522 lung, 46.4% in the assay on A549/ATCC NSCLC, 55% in the assay with 786-0 renal and 2.77% (active) in the assay on COLO 205 colon.
For the compound `O=C1CCC(N2Cc3c(C#CCCCNC(=O)c4ccc(NC(=O)[C@@H]5NC6(CCCCC6)[C@@]6(C(=O)Nc7cc(Cl)ccc76)[C@H]5c5cccc(Cl)c5F)cc4)cccc3C2=O)C(=O)N1` (stereo not given in full), the growth in the assay with NCI-H23 lung was 74.4%; in the assay with NCI-H226 lung, 24.1%; with NCI-H322M lung, 77.5%; with HOP-62 NSCLC, 72.7%; in the assay on NCI-H460 lung it was 33.1%; in the assay with HOP-92 NSCLC, 39.3%. Besides, the growth in the assay with NCI-H522 lung was 70.3%; in the assay on A549/ATCC NSCLC it was 34.5%; in the assay on 786-0 renal it was 48.4%; with COLO 205 colon, 70.5%.
On to `O=C(Nc1nc2ccccc2s1)c1ccc(Br)cc1`, for which the growth is 74% in the assay on NCI-H23 lung; 67.4% in the assay with NCI-H226 lung; 83.4% with NCI-H322M lung; 101% with HOP-62 NSCLC; 81.6% with NCI-H460 lung; 100% in the assay with HOP-92 NSCLC. Further, the growth was 75.3% in the assay with NCI-H522 lung, 84.9% in the assay with A549/ATCC NSCLC, 99.6% with 786-0 renal and 107% in the assay on COLO 205 colon.
`Cc1ccc(-c2nc3ccc(C(=O)N=Nc4c(O)[nH]c5ccc([N+](=O)[O-])cc45)cc3[nH]2)cc1`: the growth was 64.6% with NCI-H23 lung; 45.4% with NCI-H226 lung; 105% in the assay with NCI-H322M lung; 88.5% in the assay with HOP-62 NSCLC; 103% in the assay with NCI-H460 lung; 44.3% in the assay on HOP-92 NSCLC. Also, the growth in the assay with NCI-H522 lung was 78.3%; in the assay with A549/ATCC NSCLC it was 98%; with 786-0 renal, 85.2%; in the assay on COLO 205 colon, 70.9%.
Take `Nc1cc(-c2cccc(C(=O)NCc3ccc4c(c3)OCO4)c2)ccn1`: the growth was 88% in the assay with NCI-H23 lung; 87.3% in the assay on NCI-H226 lung; 111% in the assay with NCI-H322M lung; 93.6% with HOP-62 NSCLC; 111% in the assay with NCI-H460 lung; 89.4% in the assay with HOP-92 NSCLC. The growth with NCI-H522 lung was 84.4%; with A549/ATCC NSCLC, 99.2%; with 786-0 renal it was 96.7%; with COLO 205 colon, 131%.
As for `CC(C)C1=C[C@@]23CC[C@@H]4[C@](C)(CCC[C@]4(C)C(=O)NCc4ccccc4)[C@H]2C[C@@H]1[C@H]1C(=O)OC(=O)[C@H]13`, the growth was 23% in the assay on NCI-H23 lung; 76.1% in the assay on NCI-H226 lung; 102% in the assay with NCI-H322M lung; 57.2% in the assay with HOP-62 NSCLC; 17.6% in the assay on NCI-H460 lung; 64.7% with HOP-92 NSCLC. The growth with NCI-H522 lung is 17%; in the assay with A549/ATCC NSCLC, 33.7%; in the assay on 786-0 renal, 70.5%; with COLO 205 colon, 79.6%.
Consider `CCCn1c(=O)c2[nH]c(-c3ccc(OCc4nc5ccc(C(F)(F)F)cc5[nH]4)cc3)nc2n(CCC)c1=O`, for which the growth is 11.1% in the assay on NCI-H23 lung; 37.8% with NCI-H226 lung; 69.2% in the assay with NCI-H322M lung; 87% in the assay on HOP-62 NSCLC; 41.4% in the assay with NCI-H460 lung; 67.7% with HOP-92 NSCLC. The growth with NCI-H522 lung is 23.6%; in the assay on A549/ATCC NSCLC, 46.7%; in the assay on 786-0 renal, 42.8%; with COLO 205 colon, 59.3%.
Consider `COc1ccc2[nH]c(=O)c(CSc3ccc(Nc4nccc(-c5ccc(Cl)cc5)n4)cc3)cc2c1`, for which the growth in the assay with NCI-H23 lung is 83.9%; with NCI-H226 lung it was 38.8%; in the assay on NCI-H322M lung, 95.7%; with HOP-62 NSCLC it was 104%; with NCI-H460 lung it was 112%; in the assay on HOP-92 NSCLC, 93.2%. Moreover, the growth with NCI-H522 lung is 86.7%; in the assay with A549/ATCC NSCLC, 98.1%; in the assay with 786-0 renal it was 109%; in the assay with COLO 205 colon, 108%.
For the compound `O=C(N/C(=C1/OCCN1Cc1ccccc1)[P+](c1ccccc1)(c1ccccc1)c1ccccc1)c1ccccc1`, the growth was -5.42% (active) in the assay on NCI-H23 lung; -5.51% (active) in the assay on NCI-H226 lung; 58.7% with NCI-H322M lung; 44.8% with HOP-62 NSCLC; 3.22% (active) in the assay on NCI-H460 lung; -16.5% (active) with HOP-92 NSCLC. Further, the growth in the assay with NCI-H522 lung is -6.25% (active); with A549/ATCC NSCLC, 47.6%; in the assay on 786-0 renal, 4.98% (active); with COLO 205 colon, 4.11% (active).
`CN1CCN(Cc2ccc(C(=O)Nc3cccc(Nc4ccc5c(O)cccc5n4)c3)cc2C(F)(F)F)CC1`: the growth in the assay with NCI-H23 lung is -69.8% (active); in the assay on NCI-H226 lung it was 41.3%; in the assay on NCI-H322M lung, -18.6% (active); in the assay on HOP-62 NSCLC it was -47.2% (active); in the assay on NCI-H460 lung, -18.5% (active); with HOP-92 NSCLC, -37.3% (active). Moreover, the growth in the assay on NCI-H522 lung is -83.9% (active); with A549/ATCC NSCLC, -14.2% (active); in the assay on 786-0 renal it was -55.9% (active); with COLO 205 colon, -78.6% (active).
Consider `COc1cc2oc(-c3cccc(C(=O)Nc4ccc(Cl)cc4)c3)cc(=O)c2c(OCCNC(=O)CNC(=O)OC(C)(C)C)c1OC`, for which the growth in the assay with NCI-H23 lung is 63.8%; in the assay on NCI-H226 lung it was 59.7%; in the assay on NCI-H322M lung, 71.6%; in the assay with HOP-62 NSCLC, 74.7%; in the assay on NCI-H460 lung, 76%; in the assay with HOP-92 NSCLC it was 54.7%. For the same compound, the growth was 45.7% with NCI-H522 lung, 53.9% in the assay with A549/ATCC NSCLC, 76.1% in the assay on 786-0 renal and 56.8% in the assay on COLO 205 colon.
